Test results from PubChem BioAssay (NCATS).
Several values for one entry are separate records, joined by “and”; a condition that tells them apart may be missing. Identical values can stand only once. Results filed as inconclusive are left out. Activity calls are given as the source filed them. The call rests on the fitted dose curve; in most records, active means well fitted curve in the direction sought with a large enough effect; inconclusive means small, poorly fitted or top-dose-only effect, or another doubt; inactive means no such curve, though single readings can be large; an effect the other way counts as inactive or inconclusive.

Columns and labels:
[1] = qHTS for Activators of Parkin Expression: LOPAC Validation Assay (FLuc Reporter) (AID 720573;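 further: 0% = DMSO and 100% = positive control compounds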)
Method in brief: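 Readout is FLuc luminescence from neuronal reporter cells (Parkin promoter, FLuc plus NLuc) after 24 h compound exposure in dose response. Values normalized to neutral DMSO and positive-control compounds.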

[2] = molecular target: T1, Hexokinase-4 (Homo sapiens) + Glucokinase regulatory protein (Homo sapiens) (UniProt P35557+Q14397); assay: qHTS assay for inhibitors of recombinant human GCK-GKRP interaction: Diaphorase-coupled assay (AID 743205)
T1 sequence (P35557 whole entry, looked up): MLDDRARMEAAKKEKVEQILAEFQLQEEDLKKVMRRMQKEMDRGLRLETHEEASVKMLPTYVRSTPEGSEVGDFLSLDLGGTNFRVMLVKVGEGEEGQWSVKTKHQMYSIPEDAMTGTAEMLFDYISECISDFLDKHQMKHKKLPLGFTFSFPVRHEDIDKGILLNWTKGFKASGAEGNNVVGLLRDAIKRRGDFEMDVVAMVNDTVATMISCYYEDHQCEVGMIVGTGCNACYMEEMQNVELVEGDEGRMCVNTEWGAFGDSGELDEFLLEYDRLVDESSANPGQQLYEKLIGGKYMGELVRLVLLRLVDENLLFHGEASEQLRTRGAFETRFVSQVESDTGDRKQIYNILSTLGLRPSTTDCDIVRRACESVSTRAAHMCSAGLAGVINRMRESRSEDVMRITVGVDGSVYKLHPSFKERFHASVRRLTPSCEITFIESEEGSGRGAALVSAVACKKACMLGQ
T1 sequence (Q14397 whole entry, looked up): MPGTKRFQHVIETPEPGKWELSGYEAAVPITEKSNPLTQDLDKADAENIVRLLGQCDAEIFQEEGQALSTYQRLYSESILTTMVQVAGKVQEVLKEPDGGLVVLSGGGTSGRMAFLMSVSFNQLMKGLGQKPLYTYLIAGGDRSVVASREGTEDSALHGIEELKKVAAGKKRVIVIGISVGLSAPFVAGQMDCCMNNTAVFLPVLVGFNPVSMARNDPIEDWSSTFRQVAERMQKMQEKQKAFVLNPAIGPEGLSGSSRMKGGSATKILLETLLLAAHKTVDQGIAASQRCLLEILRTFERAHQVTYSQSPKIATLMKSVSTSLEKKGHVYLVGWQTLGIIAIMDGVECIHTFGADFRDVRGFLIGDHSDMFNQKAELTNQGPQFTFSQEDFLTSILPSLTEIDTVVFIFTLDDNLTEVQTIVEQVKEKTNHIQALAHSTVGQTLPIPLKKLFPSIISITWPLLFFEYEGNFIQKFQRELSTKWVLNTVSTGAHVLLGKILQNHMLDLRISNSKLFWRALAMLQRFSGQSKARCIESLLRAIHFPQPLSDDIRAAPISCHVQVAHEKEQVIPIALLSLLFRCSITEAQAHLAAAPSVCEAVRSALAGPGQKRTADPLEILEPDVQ
Method in brief: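 Signal derives from resorufin generated by diaphorase, linked to GCK turnover of glucose (5 mM) and ATP (0.4 mM). Enzyme complex was added after a 20-minute compound preincubation and monitored for 30 minutes.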

[3] = molecular target: T1, Hexokinase-4 (Homo sapiens) + Glucokinase regulatory protein (Homo sapiens); assay: qHTS assay for inhibitors of recombinant human GCK-GKRP interaction: ADP-Glo assay (AID 743206);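 further: plate controls were DMSO plus enzyme for no effect and no enzyme for full effect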
Method in brief: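 Pin-transferred compounds meet a 15 nM GST-GCK/15 nM FLAG-GKRP/2 uM S6P mix (dispense concentrations). ATP is then added to 0.4 mM final with 5 mM glucose, and the reaction runs 60 min at room temperature. ADP is quantified luminescently.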

[4] = molecular target: T1, Hexokinase-4 (Homo sapiens) + Glucokinase regulatory protein (Homo sapiens); assay: qHTS assay for inhibitors of recombinant human GCK-GKRP interaction: HTRF assay (AID 743207);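 further: 0% = DMSO with GCK present and -100% = DMSO wells lacking GCK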
Method in brief: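 Titration screening format: recombinant GST-GCK and FLAG-GKRP at 5 nM, S6P at 2 uM, labelled anti-tag antibodies, 60 min at RT, dual-wavelength HTRF readout.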

[5] = qHTS Assay for Identifying Gametocytocidal Compounds (AID 743244); further: potency means the concentration at half of the fitted maximal effect;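 on max response: on the % scale 0 is the no-effect control and ±100 the full control effect; actives lower the fluorescent signal which means gametocytes are killed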; settings: P. falciparum 3D7 stage III-V gametocytes, alamarBlue, 72 h; max response: active compounds read low
Method in brief: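 A resazurin-based viability read-out was applied to mature P. falciparum gametocytes: 72 h compound treatment, then 24 h dye incubation, with falling fluorescence signalling gametocytocidal effect.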

Brc1c(NC2=NCCN2)ccc2nccnc12
inactive: outcome [1] | outcome [2] | outcome [3] | Potency [4] | max response [5] -8.09% and 19.7%

Cc1nnc(SCC2=C(C(=O)O)N3C(=O)[C@@H](NC(=O)Cn4cnnn4)[C@H]3SC2)s1
inactive: outcome [1] | outcome [2] | outcome [3] | Potency [4] | max response [5] 5.06% and 32.1%

NC1=NCC2c3ccccc3Cc3ccccc3N12 (stereo unspecified)
inactive: outcome [1] | outcome [2] | outcome [3] | Potency [4] | max response [5] -4.93% and 13.9%

CCc1c(C)[nH]c2c1C(=O)C(CN1CCOCC1)CC2 (stereo unspecified)
inactive: outcome [1] | outcome [2] | outcome [3] | Potency [4] | max response [5] 2.02% and 26.2%

NC(N)=NC(=O)Cc1c(Cl)cccc1Cl
inactive: outcome [1] | outcome [2] | outcome [3] | Potency [4] | max response [5] 5.89% and 26.9%

CC(C(=O)O)c1ccc(CC2CCCC2=O)cc1 (stereo unspecified)
inactive: outcome [1] | outcome [2] | outcome [3] | Potency [4] | max response [5] -0.912% and 17.1%

NCCCNCCSP(=O)(O)O
inactive: outcome [1] | outcome [2] | outcome [3] | Potency [4] | max response [5] 4.77% and 12.2%

CCCCCN(CCCCC)C(=O)C(CCC(=O)O)NC(=O)c1ccc(Cl)c(Cl)c1 (stereo unspecified)
inactive: outcome [1] | outcome [2] | outcome [3] | Potency [4] | max response [5] 10.8% and 16.9%

CC(C)NNC(=O)c1ccncc1
inactive: outcome [1] | outcome [2] | outcome [3] | Potency [4] | max response [5] -4.04% and 10%

CCOC(=O)C1=C(C)NC(C)=C(C(=O)OC)C1c1cccc([N+](=O)[O-])c1 (stereo unspecified)
inactive: outcome [1] | outcome [2] | outcome [3] | Potency [4] | max response [5] 5.7%

C=CCc1ccccc1OCC(O)CNC(C)C (stereo unspecified)
inactive: outcome [1] | outcome [2] | outcome [3] | Potency [4] | max response [5] 17.2%

CC(=O)OC(C)C[N+](C)(C)C (stereo unspecified)
inactive: outcome [1] | outcome [2] | outcome [3] | Potency [4] | max response [5] -4.19% and 23.1%

CC(=O)[C@]1(O)Cc2c(O)c3c(c(O)c2[C@@H](O[C@H]2C[C@H](N)[C@H](O)[C@H](C)O2)C1)C(=O)c1ccccc1C3=O
inactive: outcome [1] | outcome [2] | outcome [3] | Potency [4]
active: Potency [5] 6.31 µM and 1.12 µM

COc1cc2c(cc1OC)-c1cc(=Nc3c(C)cc(C)cc3C)n(C)c(=O)n1CC2
inactive: outcome [1] | outcome [2] | outcome [3] | Potency [4] | max response [5] 25.2%

CCCCCCCC/C=C\CCCCCCCC(=O)NCc1ccc(O)c(OC)c1
inactive: outcome [1] | outcome [2] | outcome [3] | Potency [4] | max response [5] 0.654% and 9.43%

NS(=O)(=O)c1cc2c(cc1Cl)NC(C1CC3C=CC1C3)NS2(=O)=O (stereo unspecified)
inactive: outcome [1] | outcome [2] | outcome [3] | Potency [4] | max response [5] -0.791% and -20.2%

O=C(O)CP(=O)(O)O
inactive: outcome [1] | outcome [3] | Potency [4] | max response [5] -7.11% and 18.5%

CN(C)CCOC(=O)COc1ccc(Cl)cc1
inactive: outcome [1] | outcome [2] | outcome [3] | Potency [4] | max response [5] 11% and 8.28%

c1ccc2c(c1)CCCC2C1=NCCN1 (stereo unspecified)
inactive: outcome [1] | outcome [3] | Potency [4] | max response [5] -2.52% and 13.8%

CC(=O)Oc1cc(C(C)C)c(OCCN(C)C)cc1C
inactive: outcome [1] | outcome [3] | Potency [4] | max response [5] 14.5% and 12.4%

CCOC(=O)C1=C(C)NC(C)=C(C(=O)OC)C1c1cccc(Cl)c1Cl (stereo unspecified)
inactive: outcome [1] | outcome [2] | outcome [3] | Potency [4] | max response [5] 21.2% and 4.35%

CCCOc1ccccc1-c1nc2n[nH]nc2c(=O)[nH]1
inactive: outcome [1] | outcome [2] | outcome [3] | Potency [4] | max response [5] -5.53% and 14.3%

CN(C)C/C=C(/c1ccc(Br)cc1)c1cccnc1
inactive: outcome [1] | outcome [2] | outcome [3] | Potency [4] | max response [5] -5.39% and -10%

C[C@]12CCC(=O)C=C1CC[C@@H]1[C@@H]2CC[C@@]2(C)[C@H]1CC[C@]2(O)C(=O)CO
inactive: outcome [1] | outcome [3] | Potency [4] | max response [5] -4.53% and -8.22%

O=C(O)CN(CCN(CC(=O)O)CC(=O)O)CCN(CC(=O)O)CC(=O)O
inactive: outcome [1] | outcome [2] | outcome [3] | Potency [4] | max response [5] 13% and 27.1%
